# Measured values as given in PubChem BioAssay.
# Activity calls are given as the source filed them.
# What was measured:
# [1] = binders of probe aFSTL3 on microarray, primary screen, stem cell growth factor project, biochemical, small-molecule microarray, fluorescence 635/667 (AID 1064); conditions: higher = more signal;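 further: measures binding of the biotinylated anti-FSTL3 antibody to printed compounds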
# [2] = binders from COS7 lysate, DM2A8 probe, primary screen, torsin A project, cell lysate, small-molecule microarray, fluorescence 635/667 (AID 1065); conditions: higher = more signal, COS7 lysate expressing mutant human TOR1A
# [3] = binders of probe aFGF2 on microarray, primary screen, stem cell growth factor project, biochemical, small-molecule microarray, fluorescence 635/667 (AID 1067); conditions: higher = more signal;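 further: measures binding of biotinylated aFGF2 protein to printed compounds on slides; z-score merges feature fluorescence and signal-to-noise across triplicate slides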
# [4] = binders of probe aFGF10 on microarray, primary screen, stem cell growth factor project, biochemical, small-molecule microarray, fluorescence 635/667 (AID 1071); conditions: higher = more signal;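 further: score merges 667 nm spot intensity and signal to noise from triplicate slides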
# [5] = target: Neurogenic locus notch homolog protein 2 (Homo sapiens) (UniProt Q04721); assay: Notch2 binders on small-molecule microarrays, primary screen, biochemical, small-molecule microarray, 635 nm fluorescence, stem cell growth factors (AID 1073); conditions: Notch2 binding, higher = more signal
# [6] = target: Pro-neuregulin-1, membrane-bound isoform (Homo sapiens) (UniProt Q02297); assay: NRG1 binders on small-molecule microarrays, primary screen, psychiatric disease protein project, biochemical, small-molecule microarray, fluorescence 635/667 (AID 1075); conditions: NRG1 binding, 635 nm fluorescence, higher = more signal;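 further: score combines 667 nm spot fluorescence with signal to noise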
# [7] = test system: Neuregulin-1 EGF-like domain; assay: binders of neuregulin-1 EGF-like domain, primary screen, biochemical, small-molecule microarray, 635 nm fluorescence (AID 1081); conditions: small-molecule microarray binding, higher = more signal;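 further: binding of the protein to compounds printed on small-molecule microarray slides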
# [8] = FRG1 promoter luciferase signal modulators, primary screen, FRG1 inhibition for FSHD, cell-based, C2C12 myotubes, firefly/Renilla luciferase, luminescence (AID 1084); conditions: higher = more signal, called active from +8 up or from −8 down
# [9] = binders of probe aFST on microarray, primary screen, stem cell growth factor project, biochemical, small-molecule microarray, fluorescence 635/667 (AID 1086); conditions: higher = more signal;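 further: score merges 667 nm fluorescence with signal-to-noise of each printed compound spot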
# [10] = binders of probe aHhip on microarray, primary screen, stem cell growth factor project, biochemical, small-molecule microarray, fluorescence 635/667 (AID 1087); conditions: higher = more signal;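 further: score merges spot fluorescence at 667nm with spot signal to noise ratio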
# [11] = test system: PRMT1 (protein arginine N-methyltransferase 1); assay: PRMT1 binders on small-molecule microarrays, primary screen, biochemical, small-molecule microarray, 635 nm fluorescence (AID 1088); conditions: small-molecule microarray binding, higher = more signal;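 further: binding of Prmt1 protein to compounds spotted on small-molecule microarray slides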
# [12] = yeast growth modulation, basal conditions, primary screen, YJM789 clinical isolate, OD600, 24 h (AID 1089);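 further: growth of clinical yeast isolate S. cerevisiae YJM 789 seeded 1000 cells per well; test concentration not given here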; conditions: S. cerevisiae YJM789 growth, higher = more signal, called active from +8 up or from −8 down
# [13] = fission yeast growth modulation, primary screen, strain 972, OD600, 24 h, no modulator (AID 1090);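 further: basal condition with compound alone and no growth modifier present; test concentration not given here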; conditions: S. pombe 972 growth, higher = more signal, called active from +8 up or from −8 down
# [14] = S. cerevisiae growth modulation with rapamycin, primary screen, strain BY4716, OD600, 96 h (AID 1091); conditions: higher = more signal, called active from +8 up or from −8 down; further: test concentration not given here
# [15] = target: Torsin-1A-interacting protein 2 (Homo sapiens) (UniProt Q8NFQ8); assay: LULL1 binders on small-molecule microarray, primary screen, cell lysate, human LULL1 lysate, 635/667 nm fluorescence (AID 1092); conditions: hLULL1 lysate binding, 635 nm fluorescence, higher = more signal;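 further: probe is lysate of COS7 cells overexpressing human LULL1; score merges per-feature 667 nm fluorescence with signal-to-noise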
# [16] = E. coli growth modulation, two-sided OD650, primary screen, E. coli filamentation project, strain DRC41, 24 h (AID 1093); conditions: OD650, 24 h, higher = more signal, called active from +8 up or from −8 down;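 further: MC1000 strain lacking acrAB efflux and sulA so SOS filamentation is blocked; test concentration not given here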
# [17] = small-molecule microarray binders of probe aLefty2, primary screen, biochemical, biotinylated probe, 635/667 nm fluorescence (AID 1094); conditions: higher = more signal;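 further: score merges spot fluorescence near 667 nm with spot signal-to-noise ratio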
# [18] = test system: Noggin (protein binding on small-molecule microarray); assay: Noggin binders on small-molecule microarray, primary screen, biochemical, 635/667 nm fluorescence (AID 1095); conditions: 635 nm fluorescence, higher = more signal;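 further: score merges 667 nm feature fluorescence with signal to noise over triplicate slides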
# [19] = target: Neurogenic locus notch homolog protein 3 (Homo sapiens) (UniProt Q9UM47); assay: NOTCH3 binders on small-molecule microarray, primary screen, biochemical, 635/667 nm fluorescence (AID 1096); conditions: NOTCH3 binding, 635 nm fluorescence, higher = more signal
# [20] = small-molecule microarray binders of probe aEGFR, primary screen, biochemical, biotinylated probe, 635/667 nm fluorescence (AID 1097); conditions: higher = more signal;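 further: probe is a biotinylated anti-EGFR antibody binding compounds printed on slides; score combines fluorescence near 667 nm and signal to noise of each spot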
# Neurogenic locus notch homolog protein 2 (Homo sapiens), sequence (Q04721 whole entry, looked up, canonical isoform): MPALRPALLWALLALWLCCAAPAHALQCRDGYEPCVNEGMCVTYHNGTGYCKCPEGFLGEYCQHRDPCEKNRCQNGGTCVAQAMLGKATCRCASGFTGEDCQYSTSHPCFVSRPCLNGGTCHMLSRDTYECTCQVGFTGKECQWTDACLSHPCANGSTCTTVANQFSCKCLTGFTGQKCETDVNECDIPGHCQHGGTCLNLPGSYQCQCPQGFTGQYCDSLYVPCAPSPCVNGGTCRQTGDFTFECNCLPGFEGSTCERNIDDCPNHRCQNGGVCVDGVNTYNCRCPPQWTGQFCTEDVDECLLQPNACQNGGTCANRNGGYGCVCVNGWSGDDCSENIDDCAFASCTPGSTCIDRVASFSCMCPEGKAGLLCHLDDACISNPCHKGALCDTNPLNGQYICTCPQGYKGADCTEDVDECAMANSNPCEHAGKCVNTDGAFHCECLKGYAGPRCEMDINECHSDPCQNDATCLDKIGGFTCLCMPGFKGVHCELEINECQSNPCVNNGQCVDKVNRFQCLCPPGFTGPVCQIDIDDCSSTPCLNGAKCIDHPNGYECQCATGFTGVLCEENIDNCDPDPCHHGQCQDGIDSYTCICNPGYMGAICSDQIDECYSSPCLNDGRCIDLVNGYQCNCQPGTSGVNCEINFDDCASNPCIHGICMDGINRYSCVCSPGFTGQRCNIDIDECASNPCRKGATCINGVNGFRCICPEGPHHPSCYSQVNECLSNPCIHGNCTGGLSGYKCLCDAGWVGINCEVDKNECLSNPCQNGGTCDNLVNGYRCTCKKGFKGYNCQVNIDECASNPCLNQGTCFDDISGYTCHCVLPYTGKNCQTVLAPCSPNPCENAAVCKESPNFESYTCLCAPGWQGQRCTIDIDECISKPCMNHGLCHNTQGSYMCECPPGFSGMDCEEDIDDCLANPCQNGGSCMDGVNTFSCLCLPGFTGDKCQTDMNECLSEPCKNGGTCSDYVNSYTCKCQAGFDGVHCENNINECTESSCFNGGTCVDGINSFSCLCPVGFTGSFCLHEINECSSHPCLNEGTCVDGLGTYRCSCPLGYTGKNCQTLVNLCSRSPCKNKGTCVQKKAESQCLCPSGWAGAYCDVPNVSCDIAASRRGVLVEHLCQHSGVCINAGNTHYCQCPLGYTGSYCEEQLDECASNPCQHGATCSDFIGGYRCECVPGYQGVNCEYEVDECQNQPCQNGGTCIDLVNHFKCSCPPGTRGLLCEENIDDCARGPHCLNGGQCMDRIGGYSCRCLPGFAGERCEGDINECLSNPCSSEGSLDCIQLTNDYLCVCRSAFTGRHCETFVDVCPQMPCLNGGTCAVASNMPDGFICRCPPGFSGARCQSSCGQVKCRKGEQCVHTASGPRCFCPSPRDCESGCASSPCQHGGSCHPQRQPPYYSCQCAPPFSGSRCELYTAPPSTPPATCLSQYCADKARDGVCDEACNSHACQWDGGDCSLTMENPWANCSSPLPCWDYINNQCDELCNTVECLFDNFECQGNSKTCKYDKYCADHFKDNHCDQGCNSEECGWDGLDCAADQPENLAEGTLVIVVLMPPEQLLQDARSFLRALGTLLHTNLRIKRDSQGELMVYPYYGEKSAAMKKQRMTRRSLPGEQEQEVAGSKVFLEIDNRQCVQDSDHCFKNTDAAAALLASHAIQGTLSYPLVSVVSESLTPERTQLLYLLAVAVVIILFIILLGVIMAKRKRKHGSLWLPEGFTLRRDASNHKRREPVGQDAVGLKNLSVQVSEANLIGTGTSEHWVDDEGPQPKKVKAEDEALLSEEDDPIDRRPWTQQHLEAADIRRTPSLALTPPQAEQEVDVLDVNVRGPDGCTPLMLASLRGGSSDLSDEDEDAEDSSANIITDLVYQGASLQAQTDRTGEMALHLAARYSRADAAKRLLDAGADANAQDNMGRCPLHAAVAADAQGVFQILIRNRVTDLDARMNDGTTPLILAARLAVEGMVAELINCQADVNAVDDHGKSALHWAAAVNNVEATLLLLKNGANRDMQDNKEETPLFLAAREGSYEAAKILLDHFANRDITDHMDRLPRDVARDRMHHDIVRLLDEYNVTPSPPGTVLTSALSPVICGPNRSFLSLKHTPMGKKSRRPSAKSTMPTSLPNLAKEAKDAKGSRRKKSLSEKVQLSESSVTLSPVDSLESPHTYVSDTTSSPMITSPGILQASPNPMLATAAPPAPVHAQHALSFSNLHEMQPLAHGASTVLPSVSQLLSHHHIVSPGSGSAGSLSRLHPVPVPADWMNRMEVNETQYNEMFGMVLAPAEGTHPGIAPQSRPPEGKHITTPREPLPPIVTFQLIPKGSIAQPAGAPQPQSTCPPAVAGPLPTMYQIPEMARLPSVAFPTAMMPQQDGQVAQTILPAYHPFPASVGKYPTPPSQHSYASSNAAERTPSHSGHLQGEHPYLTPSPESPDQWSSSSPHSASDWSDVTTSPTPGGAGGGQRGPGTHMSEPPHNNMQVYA
# Torsin-1A-interacting protein 2 (Homo sapiens), sequence (Q8NFQ8 whole entry, looked up): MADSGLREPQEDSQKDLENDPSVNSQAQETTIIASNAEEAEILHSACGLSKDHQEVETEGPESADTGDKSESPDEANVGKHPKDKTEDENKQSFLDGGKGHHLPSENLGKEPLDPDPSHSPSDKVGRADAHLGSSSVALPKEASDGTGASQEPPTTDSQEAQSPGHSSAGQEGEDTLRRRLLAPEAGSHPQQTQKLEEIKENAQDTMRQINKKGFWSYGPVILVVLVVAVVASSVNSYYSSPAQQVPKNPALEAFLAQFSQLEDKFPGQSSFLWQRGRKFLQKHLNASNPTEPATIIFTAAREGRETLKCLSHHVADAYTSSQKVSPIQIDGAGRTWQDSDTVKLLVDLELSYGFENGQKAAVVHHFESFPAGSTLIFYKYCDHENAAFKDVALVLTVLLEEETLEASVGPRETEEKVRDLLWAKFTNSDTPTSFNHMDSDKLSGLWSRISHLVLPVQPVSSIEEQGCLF
# Pro-neuregulin-1, membrane-bound isoform (Homo sapiens), sequence (Q02297 whole entry, looked up, the tested form may be a part, canonical isoform): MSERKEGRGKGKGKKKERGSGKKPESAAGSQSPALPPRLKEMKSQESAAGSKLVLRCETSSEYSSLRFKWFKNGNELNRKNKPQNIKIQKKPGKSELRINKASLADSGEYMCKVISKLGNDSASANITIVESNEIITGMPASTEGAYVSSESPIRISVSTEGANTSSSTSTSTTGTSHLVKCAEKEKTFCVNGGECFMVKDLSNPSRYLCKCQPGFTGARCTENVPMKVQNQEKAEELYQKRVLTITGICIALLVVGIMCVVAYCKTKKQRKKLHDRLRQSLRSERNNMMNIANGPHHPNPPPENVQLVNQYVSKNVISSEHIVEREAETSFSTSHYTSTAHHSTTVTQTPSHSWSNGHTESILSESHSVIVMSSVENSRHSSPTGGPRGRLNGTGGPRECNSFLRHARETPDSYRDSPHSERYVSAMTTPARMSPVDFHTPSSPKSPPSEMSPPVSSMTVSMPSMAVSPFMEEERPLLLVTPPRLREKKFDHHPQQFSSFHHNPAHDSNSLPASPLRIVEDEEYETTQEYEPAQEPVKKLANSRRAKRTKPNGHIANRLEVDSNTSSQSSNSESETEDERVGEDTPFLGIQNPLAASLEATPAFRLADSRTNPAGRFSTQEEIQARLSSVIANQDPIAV
Structure (SMILES),composite z-score [1],composite z-score [2],composite z-score [3],composite z-score [4],composite z-score [5],composite z-score [6],composite z-score [7],z-score [8],composite z-score [9],composite z-score [10],composite z-score [11],z-score [12],z-score [13],z-score [14],composite z-score [15],z-score [16],composite z-score [17],composite z-score [18],composite z-score [19],composite z-score [20]
COC(=O)C1(Cc2ccccc2)C=C2C(=C(c3ccccc3)C(=O)C2C)CN1 (stereo not given),2.22,0.0069,0.731,1.21,1.19,1.45,1.01,0.943 (inactive),1.87,2.63,-1.24,-0.175 (inactive),-0.183 (inactive),0.269 (inactive),1.29,-0.749 (inactive),1.32,-1.58,0.885,1.29
CCN(CC)c1ccc(N2CC=CC34O[C@@H]5/C=C\CCC(C)OC(=O)C5[C@H]3C(=O)N(CCO)[C@@H]4C2=O)cc1 (stereo not given in full),0.478,-0.476,-0.103,-0.57,-0.331,1.57,1.15,1.16 (inactive),-1.17,-0.134,1.2,-1.27 (inactive),-2.02 (inactive),-0.806 (inactive),3.17,0.565 (inactive),-0.134,-0.563,0.0541,-0.203
C[C@]1(C(=O)O)c2ccccc2C(=O)N(Cc2ccccc2)[C@H]1c1ccc(CO)cc1,1.63,-0.646,-0.116,-1.03,-1.24,0.869,0.521,-0.319 (inactive),-0.42,-0.164,-1.68,1.09 (inactive),0.468 (inactive),1.37 (inactive),-0.884,0.651 (inactive),0.119,-1.51,-1.9,-0.288
COCCOC(=O)N1C(=O)[C@@]2(c3cc(C#CCNC(N)=O)ccc31)[C@H](C(=O)N1CCCCCCC1)[C@H]1C(=O)O[C@H](c3ccccc3)[C@H](c3ccccc3)N1[C@@H]2c1ccc(O)cc1,0.333,0.189,-0.0557,0.159,0.845,0.571,0.596,-0.134 (inactive),0.706,0.0066,1.41,0.355 (inactive),-0.216 (inactive),0.903 (inactive),1.66,0.0623 (inactive),0.111,1.46,1.08,-0.0381
O=C1O[C@@H](c2ccccc2)[C@@H](c2ccccc2)N2[C@@H](c3ccccc3OCCO)[C@]3(C(=O)Nc4ccc(C#CCCO)cc43)[C@@H](C(=O)N3CCN(c4ncccn4)CC3)[C@H]12,-0.132,-0.167,-0.0004,0.608,1.34,1.56,1.13,-2.32 (inactive),0.29,-0.069,1.55,1.75 (inactive),-0.631 (inactive),3.99 (inactive),2.93,0.935 (inactive),-0.0708,0.207,0.59,-0.0858
O=C1C[C@@](C(=O)NCC(F)(F)F)(c2ccc([N+](=O)[O-])cc2)[C@@H](c2ccc(CO)cc2)N1C1CCCCC1,0.99,1.2,0.0216,0.606,0.303,1.24,1.37,0.265 (inactive),0.243,0.554,1.56,-0.748 (inactive),-0.209 (inactive),-0.917 (inactive),3.48,0.258 (inactive),0.11,0.956,0.823,-0.0271
O=C1O[C@@H](c2ccccc2)[C@@H](c2ccccc2)N2[C@@H](c3ccc(O)cc3)[C@]3(C(=O)Nc4ccccc43)[C@@H](C(=O)Nc3nc4ccccc4s3)[C@H]12,0.0072,0.155,-0.0206,0.43,-0.434,1.28,1.15,-2.37 (inactive),0.642,0.0373,1.51,0.813 (inactive),0.849 (inactive),1.4 (inactive),2.77,-0.0768 (inactive),-0.15,0.797,0.881,-0.132
Cc1ccc(S[C@]2(C(=O)NCC(C)C)CC(=O)N(Cc3ccccc3Cl)[C@@H]2c2ccc(CO)cc2I)cc1,0.699,1.65,-0.0818,0.452,-1.11,1.54,1.36,-1.45 (inactive),-0.414,-0.0645,0.939,-1.38 (inactive),-1.87 (inactive),0.0522 (inactive),1.8,-0.712 (inactive),0.225,-1.08,-0.309,-0.304
CC(C)N1CC=CC23O[C@@H]4C=CCOC(=O)[C@@H]4[C@H]2C(=O)N(C(C)CO)[C@@H]3C1=O (stereo not given in full),0.377,-1.2,-0.071,-0.536,-1.11,2.17,0.9,0.106 (inactive),-0.508,-0.593,-1,-0.741 (inactive),-0.06 (inactive),-0.0277 (inactive),-0.163,-0.0334 (inactive),0.119,-1.03,-0.66,-0.199
CCCc1cccc(=O)o1,-0.218,-0.001,-0.112,0.191,0.168,0.785,1.24,0.273 (inactive),-0.278,0.155,0.804,-0.91 (inactive),0.641 (inactive),-0.467 (inactive),1.17,-0.454 (inactive),-0.0475,0.614,0.363,0.0276
